Test results taken from paper PMC5540273 (PLoS ONE, 2017).

Experiments:
Details in all cases: concentration: 1 μM, replicates: in singlicate; n = 1
MAP3K15 = system: MAP3K15
MAP3K1 = system: MAP3K1
MAP3K2 = system: MAP3K2
MAP3K3 = system: MAP3K3
MAP3K4 = system: MAP3K4
MAP4K2 = system: MAP4K2
MAP4K3 = system: MAP4K3
MAP4K4 = system: MAP4K4
MAP4K5 = system: MAP4K5
MAPKAPK2 = system: MAPKAPK2
MAPKAPK5 = system: MAPKAPK5
MARK1 = system: MARK1
MARK2 = system: MARK2
MARK3 = system: MARK3
MARK4 = system: MARK4
MAST1 = system: MAST1
MEK1 = system: T1, MEK1
T1 construct: gene MAP2K1

MEK2 = system: T2, MEK2
T2 construct: gene MAP2K2

MEK3 = system: T3, MEK3
T3 construct: gene MAP2K3

MEK4 = system: T4, MEK4
T4 construct: gene MAP2K4
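Note: KINOMEscan kinase panel screen.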

SMILES | %Inh (MAP3K15) [%] | %Inh (MAP3K1) [%] | %Inh (MAP3K2) [%] | %Inh (MAP3K3) [%] | %Inh (MAP3K4) [%] | %Inh (MAP4K2) [%] | %Inh (MAP4K3) [%] | %Inh (MAP4K4) [%] | %Inh (MAP4K5) [%] | %Inh (MAPKAPK2) [%] | %Inh (MAPKAPK5) [%] | %Inh (MARK1) [%] | %Inh (MARK2) [%] | %Inh (MARK3) [%] | %Inh (MARK4) [%] | %Inh (MAST1) [%] | %Inh (MEK1) [%] | %Inh (MEK2) [%] | %Inh (MEK3) [%] | %Inh (MEK4) [%]
Cl.N#CCc1ccc(Nc2nccc(Nc3ccc(Oc4ccccc4)cc3)n2)cc1 [GW639905] | 21 | 11 | 0 | 0 | 10 | 0 | 0 | 99.1 | 100 | 0 | 0 | 0 | 0 | 0 | 0 | 0 | 2 | 12 | 0 | 22
Cc1ccc(Nc2ccnc(Nc3ccc(C)c(F)c3)n2)cc1O.Cl [GW582868] | 0 | 2 | 0 | 0 | 40 | 0 | 96.8 | 5 | 2 | 0 | 0 | 0 | 0 | 0 | 0 | 28 | 0 | 0 | 13 | 28
CN(C)CCNS(=O)(=O)c1ccc(-c2ccnc3[nH]ccc23)cc1 [GSK977620] | 14 | 11 | 49 | 19 | 0 | 11 | 31 | 20 | 8 | 0 | 0 | 8 | 31 | 13 | 2 | 0 | 0 | 0 | 10 | 19
Cl.Cl.NC(CNC(=O)c1cc(Br)c(-c2ccnc3[nH]ccc23)s1)c1ccccc1 (stereo not shown) [GSK1322949] | 16 | 14 | 27 | 15 | 3 | 56 | 20 | 53 | 4 | 0 | 0 | 0 | 22 | 0 | 0 | 29 | 0 | 0 | 74 | 57
CNc1nccc(-c2ccc3c(N)n[nH]c3c2)n1 [GSK2206003] | 0 | 14 | 0 | 0 | 0 | 54 | 0 | 13 | 0 | 0 | 0 | 0 | 25 | 0 | 0 | 0 | 0 | 5 | 34 | 22
c1ccc(Oc2ccc(Nc3ccnc4cc(-c5ccc(CN6CCCCC6)o5)ccc34)cc2)nc1 [GW567143] | 18 | 8 | 0 | 0 | 0 | 0 | 0 | 13 | 81 | 3 | 0 | 0 | 0 | 0 | 5 | 0 | 95.3 | 97.1 | 0 | 0
Cc1cc(-c2ccnc(Nc3cccc(C#N)c3)n2)cc(C)c1O [GSK1440913] | 0 | 22 | 2 | 1 | 18 | 30 | 18 | 76 | 12 | 0 | 0 | 0 | 0 | 0 | 0 | 0 | 0 | 0 | 89 | 40
CN1CCN(Cc2ccc(NC(=O)Nc3ccc(N(C)c4ccnc(Nc5ccc(CS(C)(=O)=O)cc5)n4)cc3)cc2)CC1.Cl [GW827654] | 100 | 37 | 59 | 61 | 96 | 67 | 95.5 | 95.8 | 82 | 0 | 13 | 32 | 60 | 61 | 31 | 32 | 1 | 25 | 74 | 86
O=C1NC(=O)C(c2ccccc2Cl)=C1Nc1cccc(Cl)c1 [SB-342409] | 0 | 10 | 1 | 3 | 3 | 0 | 5 | 0 | 0 | 37 | 0 | 0 | 0 | 2 | 0 | 0 | 2 | 5 | 0 | 0
O=C(O)C(F)(F)F.O=c1[nH]ccc2nc(N[C@@H]3CCNC3)nc(Nc3cc(Cl)cc(Cl)c3)c12 [GSK2188764] | 26 | 24 | 81 | 78 | 19 | 99.9 | 77 | 94.1 | 76 | 31 | 47 | 52 | 87 | 85 | 41 | 28 | 79 | 84 | 88 | 72
O=C(Nc1c(F)cccc1F)c1cc(C(=O)c2ccccc2F)c[nH]1 [GSK1326180] | 0 | 0 | 0 | 0 | 42 | 0 | 0 | 19 | 0 | 8 | 0 | 0 | 0 | 3 | 9 | 0 | 0 | 0 | 0 | 10
Fc1cc(Cl)ccc1Nc1ccnc2cc(-c3ccc(CN4CCOCC4)o3)ccc12 [GW560109] | 23 | 38 | 0 | 0 | 0 | 0 | 72 | 25 | 11 | 7 | 0 | 0 | 0 | 2 | 0 | 3 | 0 | 38 | 0 | 31
COc1cccc(NC(=O)NCCNc2ccnc(Nc3ccc(F)cc3)n2)c1 [GSK1379879] | 0 | 1 | 0 | 0 | 36 | 0 | 10 | 0 | 0 | 20 | 0 | 0 | 0 | 0 | 5 | 0 | 19 | 0 | 10 | 5
CS(=O)(=O)c1cccc(CNc2nc(Nc3ccc4c(c3)CCC(=O)N4)ncc2C(F)(F)F)c1 | 0 | 0 | 62 | 46 | 81 | 0 | 0 | 41 | 0 | 0 | 0 | 35 | 16 | 56 | 46 | 0 | 0 | 58 | 61 | 56
Cc1ccc(NC(=O)c2ccc(Cl)c(Cl)c2)cc1-c1ccc(C(=O)Nc2ccncc2)cc1 [GSK1398460] | 0 | 8 | 1 | 0 | 45 | 0 | 0 | 1 | 0 | 15 | 0 | 7 | 0 | 0 | 16 | 0 | 0 | 0 | 0 | 0
COc1cccc(C2=C(Nc3cccc(O)c3)C(=O)NC2=O)c1 [SB-390771] | 0 | 0 | 12 | 0 | 38 | 8 | 0 | 4 | 0 | 17 | 0 | 0 | 0 | 1 | 8 | 4 | 0 | 0 | 0 | 0
Cn1cc(-c2ccc3c(c2)CCN3C(=O)Cc2cc(F)cc(C(F)(F)F)c2)c2c(N)ncnc21 [GSK2635225] | 0 | 3 | 33 | 12 | 41 | 0 | 25 | 0 | 31 | 10 | 0 | 0 | 9 | 0 | 2 | 0 | 0 | 0 | 0 | 29
CC(C)c1nc(-c2cccc(NS(=O)(=O)c3c(F)cccc3F)c2)c(-c2ccnc(Nc3ccc(N4CCOCC4)nc3)n2)s1.Cl [GSK1723980] | 7 | 13 | 28 | 71 | 28 | 0 | 47 | 0 | 48 | 0 | 0 | 0 | 0 | 0 | 40 | 0 | 5 | 35 | 15 | 98.6
N#CC1(c2cccc(C(=O)Nc3cccc(Oc4ccc5nc(NC(=O)C6CC6)sc5n4)c3)c2)CC1 | 0 | 0 | 22 | 0 | 19 | 0 | 58 | 68 | 50 | 0 | 0 | 0 | 0 | 0 | 0 | 0 | 18 | 19 | 11 | 0
O=C(Nc1n[nH]c2nc(-c3cccc(O)c3)ccc12)C1CC1 [SB-711805] | 15 | 17 | 14 | 50 | 0 | 9 | 0 | 13 | 0 | 0 | 3 | 31 | 30 | 0 | 0 | 42 | 10 | 10 | 41 | 12
